# According to PubChem BioAssay (NCATS):
# Inconclusive results are not listed. Active and inactive are the calls of the source. Unless noted, calls follow the shape of the dose curve; as a rule, active = well fitted cell-killing curve with a large enough effect; inconclusive = small, poorly fitted or top-dose-only effect, or effect the other way; inactive = no such curve, though single readings can be large or run the other way.
# How the values were obtained:
# [1] = Quantitative High-Throughput drug screen in 47 multiple myeloma cell lines against the NCATS MIPE library collection: OPM2_DSMZ cell viability assay (AID 1919872); also: nearly all actives have a fitted effect of over 30% in size
# How it was run: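 Myeloma cells (500 per well) were exposed to MIPE 4.0 compounds by pin transfer and incubated 48 hours at 37C, 5% CO2. Viability was read as ATP by CellTiter-Glo luminescence, normalised to DMSO (100%) and media-only (0%) wells.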
# [2] = Quantitative High-Throughput drug screen in 47 multiple myeloma cell lines against the NCATS MIPE library collection: KMS11_JCRBsus cell viability assay (AID 1919873); also: nearly all actives have a fitted effect of over 50% in size
# How it was run: (§1)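 qHTS format: cells plated (500/well), pin-dosed with MIPE 4.0 compounds, kept 48 h at 37 °C. Readout was CellTiter-Glo luminescence, median RLU.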
# [3] = Quantitative High-Throughput drug screen in 47 multiple myeloma cell lines against the NCATS MIPE library collection: KMS28BM_JCRB cell viability assay (AID 1919874); also: nearly all actives have a fitted effect of over 35% in size
# How it was run: as §1
# [4] = qHTS drug screen for cell cycle checkpoint inhibitors in PARPi-resistant BRCA-mutant ovarian cancer cell lines. (AID 1963452; calls by dose curve); conditions: PEO1/OlaR viability, CellTiter-Glo luminescence, 96 h; for Z-AUC: stronger effect = lower value
# How it was run: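 PEO1, PEO4 and PEO1/OlaR ovarian cancer cells, 600 per well, exposed 96 h at 37C to a dilution series. Viability read by CellTiter-Glo luminescence, normalized to DMSO and empty wells; activity summarized as Z-AUC.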
# [5] = qHTS for identification of novel therapeutic agents for treatment of microphthalmiaassociated transcription factor (MiT) renal cell carcinoma (RCC) (AID 1963991; calls by dose curve); conditions: CellTiter-Glo, 48 h; for z-score: stronger effect = lower value
# How it was run: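 Curves over 11 concentrations were fitted to CellTiter-Glo luminescence, scaled between empty wells (0%) and DMSO (100%) viability. Cells were UOK109, UOK124 and UOK145 TFE3-fusion RCC lines at 500/well, exposed 48 hours at 37 C.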
# [6] = measured here: PEO1 parental Z-AUC
# [7] = TFE3-RCC UOK109 viability, measured here: UOK109 Z-AUC
# [8] = TFE3-RCC viability, measured here: UOK124 Z-AUC
# [9] = TFE3-RCC viability, measured here: UOK145 Z-AUC
# Potency is read from the fitted curve at half-maximal effect.
smiles,measurement,setting,value
CC[C@]1(O)C[C@@H]2CN(CCc3c([nH]c4ccccc34)[C@@](C(=O)OC)(c3cc4c(cc3OC)N(C=O)[C@@H]3C45CCN4CC=C[C@](CC)([C@H]45)[C@@H](OC(C)=O)[C@]3(O)C(=O)OC)C2)C1 (stereo partly drawn),Potency,[1],23.5 µM (active)
O=c1c(-c2ccc(O)cc2)coc2cc(O)ccc12,Potency,[1],inactive
same,Potency,[2],inactive
same,Potency,[3],inactive
same,Z-AUC,[4],1.12 (inactive)
same,Z-AUC,[4]; [6],1.51
same,Z-AUC,[4]; measured here: PEO4 Z-AUC,1.78
same,z-score,[5]; [7],0.875
same,z-score,[5]; [8],0.542
same,z-score,[5]; [9],0.636
CCCCCCCCCCCC1=C(O)C(=O)C=C(O)C1=O,Potency,[1],7.43 µM (active)
same,Z-AUC,[4],1.62 (inactive)
same,Z-AUC,[4]; [6],1.09
same,Z-AUC,[4]; measured here: PEO4 Z-AUC,1.19
Nc1ncnc2ccccc12,Potency,[1],inactive
same,Potency,[2],inactive
same,Potency,[3],inactive
same,Z-AUC,[4],-0.0198 (inactive)
same,Z-AUC,[4]; [6],0.844
same,Z-AUC,[4]; measured here: PEO4 Z-AUC,0.705
CCOC(CN1C(=O)[C@](CC(=O)Nc2ccc(C)cc2)(NC(=O)Nc2ccc(C)cc2)c2ccccc21)OCC,Potency,[1],inactive
same,Potency,[2],26.4 µM (active)
same,Z-AUC,[4],1.21 (inactive)
same,Z-AUC,[4]; [6],1.06
same,Z-AUC,[4]; measured here: PEO4 Z-AUC,1.28
COc1ncc(-c2ccc3nccc(-c4ccnnc4)c3c2)cc1NS(=O)(=O)c1ccc(F)cc1F,Potency,[1],0.0026 µM (active)
same,Potency,[4],0.174 µM (active)
same,Z-AUC,[4]; [6],-2.06
same,Z-AUC,[4]; measured here: PEO4 Z-AUC,-1.99
same,Potency,"[5]; TFE3-RCC UOK109 viability, active = Z-AUC below -0.8 in all three lines",33.2 µM (active)
same,z-score,[5]; [7],-3.1
same,z-score,[5]; [8],-1.24
same,z-score,[5]; [9],-3.12
COc1ccc2cc(-c3nc(-c4ccc(S(C)=O)cc4)[nH]c3-c3ccncc3)ccc2c1 (stereo not drawn),Potency,[1],inactive
same,Potency,[2],23.5 µM (active)
same,Z-AUC,[4],-0.0857 (inactive)
same,Z-AUC,[4]; [6],-0.107
same,Z-AUC,[4]; measured here: PEO4 Z-AUC,-0.281
CC(C)C(=O)Oc1ccc(CO)cc1[C@H](CCN(C(C)C)C(C)C)c1ccccc1,Potency,[1],inactive
same,Potency,[2],inactive
same,Potency,[3],inactive
O=C1NC(=O)C(=Cc2ccc3c(c2)OC(F)(F)O3)S1,Potency,[1],inactive
same,Potency,[2],inactive
same,Potency,[3],inactive
CC(C)C[C@H](CC(=O)O)C(=O)N[C@@H](Cc1c[nH]c2ccccc12)C(=O)N[C@@H](C)c1ccccc1,Potency,[1],inactive
same,Potency,[2],inactive
same,Z-AUC,[4],1.58 (inactive)
same,Z-AUC,[4]; [6],1.54
same,Z-AUC,[4]; measured here: PEO4 Z-AUC,1.63
C[C@]12CC[C@@H]3c4ccc(O)cc4CC[C@H]3[C@H]1C[C@@H](O)[C@H]2O,Potency,[1],inactive
same,Potency,[3],inactive
same,z-score,[5]; [7],1.3
same,z-score,[5]; [8],0.473
same,z-score,[5]; [9],0.59
CCN(CC)CCOc1ccc(C(=C(Cl)c2ccccc2)c2ccccc2)cc1,Potency,[1],inactive
same,Potency,[3],10.5 µM (active)
CO[C@H]1C[C@@H]2CC[C@@H](C)[C@@](O)(O2)C(=O)C(=O)N2CCCC[C@@H]2C(=O)O[C@H]([C@@H](C)C[C@@H]2CC[C@H](O)[C@H](OC)C2)CC(=O)[C@H](C)C=C(C)[C@@H](O)[C@@H](OC)C(=O)[C@H](C)C[C@H](C)C=CC=CC=C1C,Potency,[1],inactive
same,Z-AUC,[4],-0.986 (inactive)
same,Z-AUC,[4]; [6],-0.581
same,Z-AUC,[4]; measured here: PEO4 Z-AUC,-0.84
same,z-score,[5]; [7],-0.128
same,z-score,[5]; [8],1.08
same,z-score,[5]; [9],-0.61
